Columns and labels:
Experiment in all cases: log2 ratio of Biotin-Ahx-Ub-VS probe labelling (fragment/DMSO); higher = less target engagement (more negative = stronger competition), active = hit call of the paper (q ≤ 0.05, log2 ratio ≤ -1)
Details in all cases: compound concentration: 200 uM; treatment time: 3 h
ALG13 = molecular target: T1, ALG13 (UniProt Q9NP73)
T1 sequence (whole entry): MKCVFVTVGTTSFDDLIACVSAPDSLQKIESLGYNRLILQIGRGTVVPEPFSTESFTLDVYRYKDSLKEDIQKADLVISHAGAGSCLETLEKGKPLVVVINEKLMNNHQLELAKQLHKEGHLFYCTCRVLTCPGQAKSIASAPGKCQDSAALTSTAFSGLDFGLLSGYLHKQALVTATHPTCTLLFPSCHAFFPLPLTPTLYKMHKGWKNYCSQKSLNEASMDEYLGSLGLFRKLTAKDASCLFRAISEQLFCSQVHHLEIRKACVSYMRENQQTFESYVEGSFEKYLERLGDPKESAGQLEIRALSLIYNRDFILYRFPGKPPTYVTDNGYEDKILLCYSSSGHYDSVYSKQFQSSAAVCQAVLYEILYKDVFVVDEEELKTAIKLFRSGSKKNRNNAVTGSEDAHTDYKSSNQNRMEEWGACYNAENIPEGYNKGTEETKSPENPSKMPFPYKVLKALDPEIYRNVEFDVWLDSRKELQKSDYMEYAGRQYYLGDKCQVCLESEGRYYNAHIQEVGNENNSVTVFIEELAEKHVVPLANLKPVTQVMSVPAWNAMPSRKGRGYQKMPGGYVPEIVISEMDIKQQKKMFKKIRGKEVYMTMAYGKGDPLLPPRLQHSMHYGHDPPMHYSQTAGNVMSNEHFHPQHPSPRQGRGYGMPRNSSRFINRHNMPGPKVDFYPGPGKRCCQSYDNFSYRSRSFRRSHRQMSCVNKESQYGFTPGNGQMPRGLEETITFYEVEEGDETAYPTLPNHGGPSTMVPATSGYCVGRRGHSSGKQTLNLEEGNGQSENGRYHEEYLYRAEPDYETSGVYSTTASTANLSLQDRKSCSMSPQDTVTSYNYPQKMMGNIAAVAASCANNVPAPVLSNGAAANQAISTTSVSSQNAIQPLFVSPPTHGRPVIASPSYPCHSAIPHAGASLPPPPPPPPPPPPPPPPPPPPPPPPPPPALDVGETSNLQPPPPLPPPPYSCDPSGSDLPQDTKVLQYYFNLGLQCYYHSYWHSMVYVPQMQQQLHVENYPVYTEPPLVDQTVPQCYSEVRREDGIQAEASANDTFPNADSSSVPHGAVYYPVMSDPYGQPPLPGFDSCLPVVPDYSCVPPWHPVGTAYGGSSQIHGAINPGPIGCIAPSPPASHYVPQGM
In short: (§1)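 HEK293T lysate (495 µg per sample, in Tris/CHAPS/IGEPAL buffer with protease inhibitors) was exposed in triplicate for 3 h to fragment at 200 µM or to vehicle, then to Biotin-Ahx-Ub-VS at 0.5 µM final for 1 h. Labelled DUBs were enriched on NeutrAvidin, digested with LysC and trypsin, and analysed by diaPASEF LC-MS/MS. Spectronaut label-free quantities were normalised to the global median, and values are average log2 ratios of fragment over vehicle from an unpaired t-test. Only proteins with ≥2 unique peptides were used.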

ATXN3 = ATXN3 (UniProt P54252)
Chain of ATXN3 (P54252 whole entry): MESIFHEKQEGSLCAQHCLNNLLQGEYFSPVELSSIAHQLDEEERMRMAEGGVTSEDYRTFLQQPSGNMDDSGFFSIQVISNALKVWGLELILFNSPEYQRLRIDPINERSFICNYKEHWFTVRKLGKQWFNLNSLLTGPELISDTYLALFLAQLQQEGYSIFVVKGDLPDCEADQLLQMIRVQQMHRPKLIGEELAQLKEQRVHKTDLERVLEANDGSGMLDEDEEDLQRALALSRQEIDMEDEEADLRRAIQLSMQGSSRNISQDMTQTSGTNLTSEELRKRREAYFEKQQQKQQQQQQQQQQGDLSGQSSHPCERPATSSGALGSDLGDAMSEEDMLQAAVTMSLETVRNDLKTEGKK
In short: as §1

BAP1 = molecular target: T2, BAP1 (UniProt Q92560)
T2 sequence (whole entry): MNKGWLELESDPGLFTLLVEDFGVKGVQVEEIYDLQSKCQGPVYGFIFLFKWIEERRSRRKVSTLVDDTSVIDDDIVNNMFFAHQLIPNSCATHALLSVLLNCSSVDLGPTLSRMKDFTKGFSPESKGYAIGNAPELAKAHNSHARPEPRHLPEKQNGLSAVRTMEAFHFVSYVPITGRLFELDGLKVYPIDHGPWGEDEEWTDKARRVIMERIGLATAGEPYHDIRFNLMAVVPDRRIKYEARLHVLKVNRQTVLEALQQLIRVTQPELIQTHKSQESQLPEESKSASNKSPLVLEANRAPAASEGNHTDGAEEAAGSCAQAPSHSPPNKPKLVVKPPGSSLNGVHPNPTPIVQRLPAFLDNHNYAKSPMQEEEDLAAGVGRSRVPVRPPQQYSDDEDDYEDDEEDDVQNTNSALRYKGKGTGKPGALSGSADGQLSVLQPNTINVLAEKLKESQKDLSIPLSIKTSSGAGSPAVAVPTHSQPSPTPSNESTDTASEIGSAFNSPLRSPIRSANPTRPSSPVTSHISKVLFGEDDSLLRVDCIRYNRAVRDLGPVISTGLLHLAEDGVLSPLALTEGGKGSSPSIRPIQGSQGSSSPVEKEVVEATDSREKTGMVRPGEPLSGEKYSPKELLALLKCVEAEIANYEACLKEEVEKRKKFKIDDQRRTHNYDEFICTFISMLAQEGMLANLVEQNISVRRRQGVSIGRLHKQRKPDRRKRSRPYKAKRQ
In short: as §1

EIF3F = EIF3F (UniProt O00303)
Chain of EIF3F (O00303 whole entry): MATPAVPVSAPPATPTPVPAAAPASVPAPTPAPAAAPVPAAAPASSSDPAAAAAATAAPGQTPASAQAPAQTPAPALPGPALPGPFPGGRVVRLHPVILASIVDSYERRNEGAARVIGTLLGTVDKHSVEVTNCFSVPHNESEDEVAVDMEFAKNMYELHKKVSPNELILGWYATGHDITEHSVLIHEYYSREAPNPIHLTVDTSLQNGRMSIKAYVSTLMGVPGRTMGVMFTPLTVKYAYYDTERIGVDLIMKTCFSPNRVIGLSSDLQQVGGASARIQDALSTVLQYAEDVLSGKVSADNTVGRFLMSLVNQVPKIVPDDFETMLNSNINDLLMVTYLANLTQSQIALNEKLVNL
In short: as §1

EIF3H = EIF3H (UniProt O15372)
Chain of EIF3H (O15372 whole entry): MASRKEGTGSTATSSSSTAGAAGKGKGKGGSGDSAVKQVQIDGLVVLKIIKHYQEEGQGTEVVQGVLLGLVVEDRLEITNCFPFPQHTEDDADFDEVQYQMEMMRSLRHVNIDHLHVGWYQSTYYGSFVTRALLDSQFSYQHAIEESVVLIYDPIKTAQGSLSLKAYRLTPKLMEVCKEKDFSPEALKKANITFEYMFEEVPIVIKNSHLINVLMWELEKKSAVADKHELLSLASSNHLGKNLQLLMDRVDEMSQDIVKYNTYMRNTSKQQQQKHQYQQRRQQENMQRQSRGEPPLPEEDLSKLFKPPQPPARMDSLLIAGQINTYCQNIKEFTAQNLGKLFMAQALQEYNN
In short: as §1

FAM105A = molecular target: T3, FAM105A (UniProt Q9NUU6)
T3 sequence (whole entry): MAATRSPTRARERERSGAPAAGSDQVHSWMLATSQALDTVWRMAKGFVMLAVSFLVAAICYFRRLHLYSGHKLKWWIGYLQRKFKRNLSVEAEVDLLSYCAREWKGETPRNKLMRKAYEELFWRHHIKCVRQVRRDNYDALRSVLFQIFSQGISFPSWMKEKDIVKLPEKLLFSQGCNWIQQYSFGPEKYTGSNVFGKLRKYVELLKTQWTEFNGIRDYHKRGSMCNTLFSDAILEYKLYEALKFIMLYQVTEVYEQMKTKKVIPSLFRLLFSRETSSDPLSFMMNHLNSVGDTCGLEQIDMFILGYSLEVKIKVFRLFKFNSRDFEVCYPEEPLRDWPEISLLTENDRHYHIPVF
In short: as §1

OTUB1 = OTUB1 (UniProt Q96FW1)
Chain of OTUB1 (Q96FW1 whole entry): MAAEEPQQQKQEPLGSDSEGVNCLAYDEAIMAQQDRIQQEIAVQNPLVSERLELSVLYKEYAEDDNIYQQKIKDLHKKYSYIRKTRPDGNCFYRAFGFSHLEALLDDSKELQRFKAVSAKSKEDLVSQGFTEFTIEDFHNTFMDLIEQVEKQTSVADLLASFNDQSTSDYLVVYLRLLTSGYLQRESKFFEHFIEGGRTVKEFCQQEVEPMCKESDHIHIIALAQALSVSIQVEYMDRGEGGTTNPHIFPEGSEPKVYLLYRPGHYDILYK
In short: as §1

OTUD4 = molecular target: T4, OTUD4 (UniProt Q01804)
T4 sequence (whole entry): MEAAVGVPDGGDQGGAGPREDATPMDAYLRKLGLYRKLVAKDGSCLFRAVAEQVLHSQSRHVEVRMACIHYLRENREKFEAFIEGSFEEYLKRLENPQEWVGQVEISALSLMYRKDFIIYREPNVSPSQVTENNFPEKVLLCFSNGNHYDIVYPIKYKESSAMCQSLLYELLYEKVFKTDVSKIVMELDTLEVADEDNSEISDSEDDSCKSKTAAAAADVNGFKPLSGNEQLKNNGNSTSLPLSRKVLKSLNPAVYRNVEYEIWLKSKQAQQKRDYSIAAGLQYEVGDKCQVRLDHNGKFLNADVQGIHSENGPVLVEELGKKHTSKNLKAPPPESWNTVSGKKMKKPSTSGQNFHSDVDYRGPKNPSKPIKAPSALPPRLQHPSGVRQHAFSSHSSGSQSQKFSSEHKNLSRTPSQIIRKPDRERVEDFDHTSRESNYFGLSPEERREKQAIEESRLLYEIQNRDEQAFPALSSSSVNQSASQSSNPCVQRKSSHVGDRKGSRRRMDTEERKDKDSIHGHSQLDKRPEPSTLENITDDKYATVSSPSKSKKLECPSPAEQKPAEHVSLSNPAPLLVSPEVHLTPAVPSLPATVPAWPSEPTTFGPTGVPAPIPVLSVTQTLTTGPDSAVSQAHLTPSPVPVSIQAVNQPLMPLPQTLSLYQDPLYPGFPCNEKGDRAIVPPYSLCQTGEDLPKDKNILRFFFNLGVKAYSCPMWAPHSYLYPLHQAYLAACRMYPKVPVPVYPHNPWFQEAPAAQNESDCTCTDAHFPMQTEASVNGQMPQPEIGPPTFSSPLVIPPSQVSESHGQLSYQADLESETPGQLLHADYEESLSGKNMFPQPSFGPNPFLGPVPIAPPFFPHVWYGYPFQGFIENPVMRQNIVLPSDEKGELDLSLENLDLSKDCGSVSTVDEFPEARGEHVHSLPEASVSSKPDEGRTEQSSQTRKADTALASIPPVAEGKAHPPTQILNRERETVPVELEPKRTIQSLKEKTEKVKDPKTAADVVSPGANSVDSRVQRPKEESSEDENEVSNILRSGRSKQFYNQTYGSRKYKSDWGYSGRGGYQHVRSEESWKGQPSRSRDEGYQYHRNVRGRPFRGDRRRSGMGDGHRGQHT
In short: as §1

OTUD5 = molecular target: T5, OTUD5 (UniProt Q96G74)
T5 sequence (whole entry): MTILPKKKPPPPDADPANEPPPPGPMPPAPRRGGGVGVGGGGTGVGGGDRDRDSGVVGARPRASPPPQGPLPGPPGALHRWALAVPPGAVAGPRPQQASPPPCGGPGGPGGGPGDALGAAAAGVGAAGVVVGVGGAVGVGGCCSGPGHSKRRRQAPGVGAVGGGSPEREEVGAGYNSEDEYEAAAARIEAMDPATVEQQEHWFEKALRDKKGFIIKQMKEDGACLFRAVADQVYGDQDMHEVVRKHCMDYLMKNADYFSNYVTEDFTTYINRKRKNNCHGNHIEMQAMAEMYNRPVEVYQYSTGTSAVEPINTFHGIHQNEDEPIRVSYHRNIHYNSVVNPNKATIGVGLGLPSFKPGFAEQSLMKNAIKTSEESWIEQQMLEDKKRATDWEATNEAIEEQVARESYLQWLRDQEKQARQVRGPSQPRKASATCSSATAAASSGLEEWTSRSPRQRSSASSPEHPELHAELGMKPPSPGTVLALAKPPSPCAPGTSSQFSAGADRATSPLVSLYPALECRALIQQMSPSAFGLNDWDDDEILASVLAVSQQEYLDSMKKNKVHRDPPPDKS
In short: as §1

Measured: log2 ratio of Biotin-Ahx-Ub-VS probe labelling

Cc1ccc(N(CCC#N)C(=O)CCl)cc1C
inactive: ALG13 -0.389 | ATXN3 -0.353 | BAP1 -0.735 | EIF3F -0.396 | EIF3H 0.219 | FAM105A -0.314 | OTUB1 -0.139 | OTUD5 -0.661
active: OTUD4 -1.93
